Bioassay records: PubChem, National Center for Advancing Translational Sciences (NCATS)
Rows were chosen to be rich in hits. Some 10% of all compounds tested hit in one or more screens of this group.
12-hLO inh: 12-hLO (ALOX12) enzyme inhibition; P18054; purified 12-hLO, xylenol orange hydroperoxide absorbance; 150,000 compounds, 0.12% hits; Potency, µM (series often up to 57.1 µM), actives largely listed as inhibitors; AID 1452; active = well fitted inhibition curve with a large enough effect; inconclusive = small, poorly fitted or top-dose-only effect; note: nearly all actives have a fitted effect of over 55% in size
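Hydroperoxide output read as Fe(III)-xylenol orange absorbance, 573-to-405 nm ratio, after 30 min reaction with 40 uM arachidonic acid. Enzyme: 150 nM purified human 12hLO, 15 min compound preincubation; 25 mM Hepes pH 7.0, room temperature.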
PNC inhibitor: perinucleolar compartment assembly inhibition; AID 2417; PC3M PTB-GFP, PNC prevalence imaging, 16 h; active compounds read low; 140,000 compounds, 3.1% hits; activity change (PNC), negative = inhibition, % at 10 µM;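 active = readout at or below -70, meaning at least 70% loss of cells showing the perinucleolar compartment, a nuclear body marking cancer cells; inconclusive = readout between -30 and a set limit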
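Compounds are pinned in duplicate onto adhered PC3M cells stably expressing GFP-tagged PTB and incubated 16 h at 37 C. Cells are then fixed, nuclei stained with Hoechst, and PNC-positive cells counted.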
ALDH1A1 block: blocks purified human ALDH1A1 activity; P00352; Purified ALDH1A1, NADH fluorescence, propionaldehyde substrate; Potency, µM (top dose mostly 75.3 µM), actives largely listed as inhibitors; 220,000 compounds, 7.3% hits
LMNA splice mod: LMNA splicing modulation | HeLa LMNA splicing GFP/RFP minigene ratio, 48 h | Potency, µM (series often up to 46.1 µM), actives largely listed as inhibitors | 200,000 compounds, 0.01% hits | AID 1487; active = well fitted inhibition curve with a large enough effect in the signal ratio, with a control signal flat, not every such curve was filed as active; inconclusive = small, poorly fitted or top-dose-only effect, or effect the other way, or a change in a side signal; the % refers to the signal ratio
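S3 HeLa stable clones carrying a lamin A-EGFP splicing minigene plus DsRed2 were seeded at 600 cells/well in Opti-MEM with 2% FBS, pin-dosed and incubated 48 h at 37°C. Acumen cytometry (488 nm) gave the GFP/RFP total-intensity ratio.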
HPGD inh: inhibitors of human 15-hydroxyprostaglandin dehydrogenase (HPGD); purified HPGD, NADH fluorescence kinetic, PGE2 substrate; Potency, µM, most hits filed as inhibitors; 150,000 compounds, 4.3% hits; AID 894
Target sequence (P15428 whole entry, looked up): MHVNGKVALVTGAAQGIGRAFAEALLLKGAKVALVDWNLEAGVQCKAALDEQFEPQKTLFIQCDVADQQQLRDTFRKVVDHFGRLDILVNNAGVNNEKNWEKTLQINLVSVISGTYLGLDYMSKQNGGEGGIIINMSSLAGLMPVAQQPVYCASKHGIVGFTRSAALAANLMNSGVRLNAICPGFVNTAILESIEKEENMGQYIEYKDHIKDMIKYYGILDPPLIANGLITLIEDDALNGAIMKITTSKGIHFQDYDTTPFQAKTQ
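NADH formation kinetics: reaction with 30 uM PGE2 and 1 mM NAD+ (final), 20 nM enzyme, Tris-HCl pH 8 with Tween 20, after 15 min compound preincubation at room temperature. Fluorescence change, last versus first of five reads.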
Numbers stand for hits; – = inactive; ? = inconclusive; · = no result shown; [ ] = another dose, or the depositor's remark. Unless noted, calls come from the whole dose curve; as a rule, active = well fitted inhibition curve with a large enough effect (not every such curve was filed as active); inconclusive = small, poorly fitted or top-dose-only effect, or another doubt; inactive = no such curve, though single readings can be large or run the other way.

SMILES	12-hLO inh	PNC inhibitor	ALDH1A1 block	LMNA splice mod	HPGD inh
CCc1cccc(CC)c1-n1c(SCC(=O)c2c(N)n(C)c(=O)n(C)c2=O)nnc1-c1cccnc1	–	-134	–	–	–
CCSC1=N/C(=C\c2ccc(C)s2)C(=O)S1	–	–	?	–	–
NC(N)=N/N=C(\c1ccc(Cl)cc1)C1CC1	–[11.4 µM]	·	–[13.5 µM]	·	–
O=C(COc1ccccc1Br)NCc1ccco1	–	–	?	–	25µM
COc1ccc2c(c1)CC(C1(O)C(=O)Nc3ccccc31)C2=O (configuration not stated)	–	–	32µM	–	–
CN(C)c1ccc(C(c2nnnn2C(C)(C)C)N2CCN(C(=O)c3ccco3)CC2)cc1 (configuration not stated)	–	–	?	–	·
O=C(Nc1ccc2nc(SCC(=O)N3CCOCC3)sc2c1)c1ccc(F)cc1	·	·	·	–	·
Cc1c2c(nc3c(C(=O)NC4CC4)cnn13)CCCC2	–	–	–	–	20µM
O=C1CCC/C(=N\NC(=O)c2ccc(COc3ccccc3-c3ccccc3)cc2)C1	·	·	–	?	·
O=[N+]([O-])c1cc(-c2n[nH]c(-c3ccccc3)n2)cc([N+](=O)[O-])c1	–	?	–	?	–
Cc1ccccc1C(=O)NC(=S)NCC1CCCO1 (configuration not stated)	–	-105	–	–	–
Cc1ccc(C(=O)Nc2sc(C)c(C)c2C(=O)c2ccccc2)cc1	–	–	10µM	–	20µM
CNc1nc(-c2ccc3c(c2)CCN3C(=O)c2ccccc2F)cs1	·	·	25µM	–	·
O=[N+]([O-])c1cc2c(cc1/C=N/NS(=O)(=O)c1ccc(Br)cc1)OCO2	·	·	3.2µM	?	·
CCOc1ccccc1NC(=O)c1cc2c(=O)n(Cc3cccnc3)ccc2nc1C	·	·	·	–	·
CCCOc1ccc(N)cc1N	–	-127.5	5.62µM	–	–
CCOC(=O)c1c(C)oc2c1c1c(c3ccccc32)OCN(CCCC(=O)O)C1	·	·	7.9µM	·	·
COc1ccc(N2C(=O)C(Cl)=C(Nc3ccccc3OC)C2=O)cc1	–	?	–	?	–
O=S(=O)(Nc1nc(CN2CCOCC2)nc2sc3c(c12)CCCC3)c1cc(F)ccc1F	–	–	14µM	–	–
CCOC(=O)C1CCN(CC(=O)N2C(C)CCCC2C)CC1 (configuration not stated)	–	–	11.2µM	–	–
Cc1cc(C)c2cc(CN(Cc3nnnn3C3CCCCC3)CC3CCCO3)c(=O)[nH]c2c1 (configuration not stated)	?	–	4.5µM	–	–
CC(=C/c1ccccc1)/C=N/n1c(-c2ccncc2)n[nH]c1=S	·	·	?	–	·
Cc1cc(-n2c(C)nc3ccccc3c2=O)ccc1NC(=O)c1ccc(C)c([N+](=O)[O-])c1	·	·	·	–	·
Cn1cccc1Cc1nnc(SCC(=O)Nc2ccc3c(c2)OCO3)n1CCc1ccccc1	–	?	?	–	–
Cc1ccc(-c2nnc3n2N=C(c2ccccc2Br)CS3)cc1	–	–	–	–	22µM
SMILES	12-hLO inh	PNC inhibitor	ALDH1A1 block	LMNA splice mod	HPGD inh
COc1cc(/C=C2/SC(=NCc3ccccc3)N(Cc3ccccc3)C2=O)ccc1O	–	–	2.2µM	–	–
OC[C@@H](O)[C@@H](O)CCc1ccccc1	·	·	–	·	–
CCc1cc2c(nc1CC)CCN(CC/C(C)=N/O[C@@H](C)c1cn([C@H](CO)Cc3ccccc3)nn1)C2	·	·	–[13.5 µM]	·	·
COc1ccc(CNC(=O)c2ccc3c(c2)NC(=O)C(C)S3)cc1 (configuration not stated)	·	·	10µM	?	·
CN(Cc1ccccc1)C(=O)CSc1cc(=O)n(C)c2ccccc12	·	·	–	·	·
Cc1ccc(CCNC(=O)c2c(C)oc3ncn(CC(C)C)c(=O)c23)cc1	·	·	·	–	·
N[C@@H](CO)C(=O)NNCc1ccc(O)c(O)c1O	–	·	?	–	–
COC(=O)C(CCSC)NC(=O)Cn1ncc2c([nH]c3ccccc32)c1=O (configuration not stated)	·	·	·	–	·
CCOC(=O)c1c(C)n(C)c2ccc(OC)c(NC(=O)CN3CCN(C4CCCCC4)CC3)c12	–	?	?	–	–
c1ccc(-c2nc(CSc3n[nH]c(-c4cccs4)n3)cs2)cc1	–	?	?	–	3.98µM
C[C@H](C(=O)c1ccccc1)C(c1ccccc1)N1CCOCC1 (some centres not stated)	·	·	?	·	–
CN(C)c1ccc(C(CNC(=O)c2ccc(C#N)cc2)c2c[nH]c3ccccc23)cc1 (configuration not stated)	–	–	14µM	–	–
Cc1ccc(NC(=O)CSc2nnc(-c3ccc([N+](=O)[O-])cc3)o2)c(C)c1	·	·	·	–	·
COc1ccc(/C=N/NC(=O)C(=O)N2CCCC2)cc1OC	–	–	–	–	31.6µM
COc1ccc(C2=NN(C(=O)CSc3nnc(-c4ccccc4F)o3)C(c3ccco3)C2)cc1 (configuration not stated)	–	?	?	?	–
CCC(C)Sc1nc2c(c(=O)[nH]c(=O)n2C)n1CC(O)COc1ccccc1C (configuration not stated)	–	–	14µM	–	40µM
O=C1OC2C[C@H]1[C@@H]1C(=O)N(Cc3ccccc3)CCC1C2I (some centres not stated)	–[0.00818 µM]	·	–	·	–
O=C(NCc1n[nH]c(=S)n1-c1ccccc1)c1cccs1	·	·	–	?	·
Cc1cccc(CNC(=O)C2CCN(c3nc4ccc(Cl)cc4[nH]3)CC2)c1	·	·	·	–	·
COC(=O)C1=C(C(=O)OC)[C@@H]2Nc3ccccc3[C@@]23C[C@@H](C(=O)OC)N(S(=O)(=O)c2cccs2)C3=N1	–[11.4 µM]	·	–[13.5 µM]	–[9.22 µM]	–
O=C(NCC(c1ccc2c(c1)OCO2)N1CCOCC1)C(=O)Nc1ccc(Cl)cc1 (configuration not stated)	·	·	·	–	·
CCn1nnnc1SCC(=O)c1ccc(C)cc1	–	?	?	–	–
CCCOC(=O)c1ccc(NC(=O)COC)cc1	–	–	–	–	?
COc1ccc(-c2nnc(Nc3ccc(OC)c(C(=O)N4CCCCC4)c3)c3ccccc23)cc1	–	–	?	–	14µM
Cc1ccc(Nc2ccc(C(=O)N3CCCC3)cn2)c(C)c1	–	–	–	–	2.2µM
